# Laboratory results: PubChem BioAssay
# Values without a mark were called inactive. No rule for the calls is given here.
# System: Aerobactin synthetase IucA (Klebsiella pneumoniae hvKP1)
# Test: IucA enzyme inhibition, primary screen, biochemical, Spectrum library (AID 1346200);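 also: 100% = wells without compound and 0% = wells lacking enzyme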
# Settings: malachite green pyrophosphate, A620, at 8 µM, stronger effect = lower value
row,Structure (SMILES),activity remaining
1,COc1ccc2c(c1)OC[C@@H](Cc1ccc(OC)c(OC)c1)[C@H]2O,109%
2,CCCCC1C(=O)N(c2ccccc2)N(c2ccc(O)cc2)C1=O (stereo not given),114%
3,CCCCCCCCCCCCCCCC(=O)OC[C@H](NC(=O)C(Cl)Cl)[C@H](O)c1ccc([N+](=O)[O-])cc1,95.5%
4,C=C(C)[C@H]1CC=C(C(=O)O)CC1,120%
5,CO/N=C(/C(=O)NC1C(=O)N2C(C(=O)O)=C(COC(N)=O)CSC12)c1ccco1 (stereo not given),92.5%
6,CC(CC(O)C1OC1(C)C)[C@@H]1CCC2(C)C3=CCC4C(C)(C)C(=O)CCC4(C)C3CC[C@@]12C (stereo not given in full),102%
7,COc1cc(O)c(C)c(O)c1,112%
8,CN(C)C(=N)N=C(N)N,120%
9,CNCCc1ccccn1,114%
10,CC(=O)NO,103%
11,CCCCCC/C=C\CCCCCCCc1cccc(O)c1C(=O)O,112%
12,O=C1c2c(O)cccc2Cc2cccc(O)c21,92.3%
13,CCNC(=O)CC[C@H](N)C(=O)O,119%
14,OC(CCN1CCCCC1)(c1ccccc1)c1ccccc1,95.4%
15,O=c1cc(-c2ccccc2)oc2c(O)c(O)ccc12,92.5%
16,C[C@]12C=CC(=O)C=C1CCC1C2C(=O)C[C@@]2(C)C1CC[C@]2(O)C(=O)CO (stereo not given in full),101%
17,CCCCCCCCCc1ccc(OCCOCCOCCOCCOCCOCCOCCOCCOCCO)cc1,109%
18,O=C(O)CCCN1C(=O)c2cccc3cccc(c23)C1=O,110%
19,NC[C@H]1O[C@H](OC2[C@@H](N)C[C@@H](N)[C@H](O[C@H]3O[C@H](CO)[C@@H](O)[C@H](N)[C@H]3O)[C@H]2O)[C@H](O)[C@@H](O)[C@@H]1O (stereo not given in full),97%
20,COc1c2c(cc3occ(-c4ccc5c(c4)OCO5)c(=O)c13)OC(C)(C)C=C2,111%

row,Structure (SMILES),activity remaining
1,CC(C)=CCc1c(O)cc2occ(-c3ccc4c(c3)OCO4)c(=O)c2c1O,114%
2,C=CCCCCCCCCCCCC(O)CC(O)COC(C)=O (stereo not given) (tested in a mixture with another compound),81.7%
3,C=C(CC)C(=O)c1ccc(OCC(=O)O)c(Cl)c1Cl,100%
4,CC(=O)c1ccc2c(c1)N(CCCN(C)C)c1ccccc1S2,104%
5,O=C(O)C1=C[C@@H](O)[C@@H](O)[C@H](O)C1,86.3%
6,CC[C@H]1OC(=O)C[C@@H](O)[C@H](C)[C@@H](O[C@@H]2O[C@H](C)[C@@H](O[C@H]3C[C@@](C)(O)[C@@H](O)[C@H](C)O3)[C@H](N(C)C)[C@H]2O)[C@@H](CC=O)C[C@@H](C)C(=O)/C=C/C(C)=C/[C@@H]1CO[C@@H]1O[C@H](C)[C@@H](O)[C@@H](OC)[C@H]1OC,112%
7,COc1cccc2c1C(=O)c1c(O)c3c(c(O)c1C2=O)C[C@@](O)(C(=O)CO)C[C@@H]3OC1C[C@H](N)[C@H](O)[C@H](C)O1 (stereo not given in full),87.4%
8,NC(=O)N/N=C/c1ccc([N+](=O)[O-])o1,94.6%
9,CC(=O)NC(C(=O)O)C(C)(C)SN=O (stereo not given),97%
10,COC(=O)C[C@@H]1C2(C)C(=O)[C@@H](CC3=C4C=C(OC)O[C@@H](c5ccoc5)[C@]4(C)CCC32)[C@H](O)C1(C)C (stereo not given in full),93.6%
11,CC(=O)N1CCN(c2ccc(OCC3CO[C@](Cn4ccnc4)(c4ccc(Cl)cc4Cl)O3)cc2)CC1 (stereo not given in full),97%
12,CC(=O)N(O)CCCCCNC(=O)CCC(=O)N(O)CCCCCNC(=O)CCC(=O)N(O)CCCCCN,117%
13,Nc1ccc(S(=O)(=O)Nc2ccc(Cl)nn2)cc1,112%
14,CN(CCOc1ccc(CC2SC(=O)NC2=O)cc1)c1ccccn1 (stereo not given),113%
15,CC(C)(C)NC[C@@H](O)COc1nsnc1N1CCOCC1,99.4%
16,O=C(Oc1cc(OC(=O)c2ccccc2)c2c(c1)O[C@H](c1ccc(OC(=O)c3ccccc3)c(OC(=O)c3ccccc3)c1)[C@@H](OC(=O)c1ccccc1)C2)c1ccccc1,106%
17,O=c1c(O)c(-c2ccccc2)oc2ccc3occc3c12,104%
18,COc1ccc(-c2oc3cc(OC)c(OC)c(OC)c3c(=O)c2OC)cc1,115%
19,CCOC(=O)[C@H](CCc1ccccc1)N[C@@H](C)C(=O)N1CCC[C@H]1C(=O)O,113%
20,COc1cc2ccc(=O)oc2cc1O,110%
